Compound activity deposited in PubChem by National Center for Advancing Translational Sciences (NCATS).
In the library only some 21% were active in any assay of this set; here they are far more common.
RORgamma inh – ROR gamma (mouse) transcription inhibition; Potency, µM (series often up to 53.6 µM), for the others: top-dose activity change, negative = inhibition, actives largely listed as inhibitors; AID 2551; hit rate 5.4% among 310,000; Drosophila S2 Gal4-RORgamma UAS-luciferase reporter, 20 h; P51450; note: potency is the fitted concentration of half-maximal effect; nearly all actives have a fitted effect of over 60% in size
Target sequence (P51450 whole entry, looked up, the tested form may be a part): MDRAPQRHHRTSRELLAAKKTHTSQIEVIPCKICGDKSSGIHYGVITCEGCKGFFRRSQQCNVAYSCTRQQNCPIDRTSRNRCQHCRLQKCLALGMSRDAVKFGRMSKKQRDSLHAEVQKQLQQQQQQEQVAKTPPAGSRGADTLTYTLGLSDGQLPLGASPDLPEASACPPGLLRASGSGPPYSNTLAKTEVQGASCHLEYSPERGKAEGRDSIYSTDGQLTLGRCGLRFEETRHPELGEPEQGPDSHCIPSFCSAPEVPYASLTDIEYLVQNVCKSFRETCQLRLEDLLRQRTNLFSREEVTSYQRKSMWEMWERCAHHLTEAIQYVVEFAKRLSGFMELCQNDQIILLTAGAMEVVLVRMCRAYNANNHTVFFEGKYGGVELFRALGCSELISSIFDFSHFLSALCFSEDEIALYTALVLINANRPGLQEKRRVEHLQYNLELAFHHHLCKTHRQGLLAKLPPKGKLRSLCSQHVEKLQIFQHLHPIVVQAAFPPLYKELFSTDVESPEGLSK
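ROR gamma transcriptional activity was tracked as Gal4-UAS luciferase output in stably transfected Drosophila Schneider cells, with compound added 1 hr before 700 uM copper sulfate induction and a 20 hr ambient-temperature incubation.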
TDP1 cell CPT – growth inhibition of DT40 Tdp1-/-;hTDP1 cells with camptothecin (screen for TDP1 inhibitors) | AID 686979 | hit rate 12% among 420,000 | chicken DT40 Tdp1-/-;hTDP1 cells + 20 nM CPT, ATP luminescence, 48 h | Potency, µM (series often up to 46.2 µM), for the others: at the top dose activity change, negative = growth inhibition, actives largely listed as inhibitors; note: potency is the fitted concentration of half-maximal effect; nearly all actives have a fitted effect of over 55% in size
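Chicken DT40 Tdp1-/- cells stably complemented with human TDP1 were seeded at 400 cells/well in medium containing 20 nM camptothecin, exposed to pin-transferred compounds, and grown at 37 °C for at least 48 hr. Viability was read as ATP luminescence.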
ELG1 repair inh – ELG1-dependent DNA repair inhibition; Potency, µM (titrated, usually from 46.1 µM), inactives show at the highest dose activity change, negative = inhibition, most hits filed as inhibitors; HEK293T ELG1-luciferase reporter, luminescence, 16 h; DNA damage induced by 5-fluorouridine; AID 504467; hit rate 2.3% among 330,000; note: potency is the fitted concentration of half-maximal effect; nearly all actives have a fitted effect of over 55% in size
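Luminescence from the luciferase reporter, measured 30 min after ONE-Glo reagent at room temperature, was the read-out. Beforehand, 2,000 cells per well were exposed for 16 hr at 37 °C to 5-fluorouridine together with compound or vehicle.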
DT40 TDP1 no CPT – qHTS for Inhibitors of human tyrosyl-DNA phosphodiesterase 1 (TDP1): qHTS in cells in absence of CPT; AID 686978, 2013; Potency, µM (top dose mostly 46.2 µM), without a hit: at the top dose activity change, negative = growth inhibition, usual class: inhibitors; hit rate 15% among 420,000; DT40 Tdp1-/- hTDP1 cells, no CPT, ATP luminescence, 48 h; note: potency is the fitted concentration of half-maximal effect; nearly all actives have a fitted effect of over 55% in size
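Chicken DT40 Tdp1-/- cells stably complemented with human TDP1 were seeded at 400 cells/well with DMSO in place of 20 nM camptothecin. After compound pinning, cells grew at least 48 hr at 37 °C; viability read by CellTiter-Glo luminescence.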
Gal4-VP16 FLuc – inhibits Gal4-VP16 luciferase reporter, ROR gamma counter-screen; Potency, µM (titrated, usually from 53.6 µM), without a hit: at the highest dose activity, negative = inhibition, most hits filed as inhibitors; hit rate 3.5% among 310,000; Drosophila S2 Gal4-VP16 UAS-luciferase, luminescence, 20 h;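 note: Gal4-VP16 expression switched on by copper sulfate through the metallothionein promoter; potency is the fitted concentration of half-maximal effect; nearly all actives have a fitted effect of over 50% in size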
IL1B secr inh – blocks inflammasome-driven IL-1 beta release. THP-1 LPS/ATP IL-1B secretion, AlphaLISA, 16 h; stronger effect = lower value. activity change, % at 57.5 µM. hit rate 4.7% among 360,000. AID 743279; in the data active = activity change below about -50%; inconclusive = mostly about -30% to -49%
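Secreted IL-1B measured by AlphaLISA bead assay after 16 h compound exposure of THP-1 cells; compounds (final up to 57.5 uM) added 1 h before LPS (250 ng/mL) and ATP (1.25 mM) stimulation; lower signal means less secretion.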
* hit, by the source's call; ? = inconclusive; · = no result given; [ ] = another dose, or the depositor's remark. Unless noted, calls come from the whole dose curve; as a rule, active = well fitted curve in the direction sought with a large enough effect; inconclusive = small, poorly fitted or top-dose-only effect, or another doubt; inactive = no such curve, though single readings can be large; an effect the other way counts as inactive or inconclusive. % is set by controls: 0 for no effect and ±100 for the full control effect.

SMILES	RORgamma inh	TDP1 cell CPT	ELG1 repair inh	DT40 TDP1 no CPT	Gal4-VP16 FLuc	IL1B secr inh
C[C@@H]1CCCCO[C@H](CN(C)C(=O)Nc2ccc(F)cc2)[C@@H](C)CN([C@H](C)CO)C(=O)c2cc(NC(=O)c3ccccc3)ccc2O1	·	?	·	?	·	-25.4
COc1ccc(C)cc1-n1c(-c2ccncc2)n[nH]c1=S	-14.2%	0.4%	16.9%	-6.7%	-3.2%	24.9
O=C(CCNC(=O)c1ccc(Cl)cc1)Nc1ccncc1	·	-19.8%	-4.6%	-15.5%	·	16.6
COc1ccc(-c2nnc(SCC(=O)Nc3c(C)cccc3C)nc2-c2ccc(OC)cc2)cc1	·	?	·	1.84µM*	·	·
Cc1c(C(=O)Nc2ccc3c(c2)CCC3)cccc1[N+](=O)[O-]	?	0.8%	?	?	-12.3%	-15.7
O=C(NC1CCN(Cc2ccccc2)CC1)c1ccc(CS(=O)c2ccccc2Cl)o1 (stereo unspecified)	·	?	·	?	·	4.5
CN1CCN(C(=O)CN2C(=O)NC(C)(c3ccc4ccccc4c3)C2=O)CC1 (stereo unspecified)	·	-4.2%	9.1%	-1.6%	·	-0.3
O=C(CN1CCN(S(=O)(=O)c2ccccc2F)CC1)Nc1ccccc1C(=O)c1ccccc1	6.4%	?	11.6µM*	29.1µM*	-2.1%	-16.9
NNc1nc(-c2ccccc2)cc(-c2ccccc2O)n1	7.08µM*	?	-26.6%	?	12.6µM*	-8.8
O=C(C[C@H]1C=C[C@@H](NC(=O)c2ccncc2)[C@@H](CO)O1)NCC1CC1	·	-3.2%	·	6.4%	·	2.7
CCc1nc2ccc(C(=O)N3CCN(S(=O)(=O)CC)CC3)cn2c1N(CC)CCN(C)C	·	0.4%	·	-13.0%	·	22.6
OCc1ccccc1O[C@H]1OC(CO)C(O)C(O)C1O (stereo partly specified)	1.9%	-10.8%	·	-5.6%	3.5%	·
CC(C)Oc1ccc(CN2CCC2(C)C(=O)Nc2cccc(Oc3ccccc3)c2)cc1 (stereo unspecified)	·	?	·	?	·	17.8
CCOc1ccc(CCNC(=O)C2CCCN(S(=O)(=O)c3c(C)n[nH]c3C)C2)cc1OCC (stereo unspecified)	41.7%	?	-1.8%	9.2µM*	-9.3%	3.1
COc1ccc(Cl)cc1NC(=S)Nc1ccc(Cl)cn1	1.26µM*	-0.4%	-5.2%	13.9%	?	25.3
CC(C)COc1ccc(CN=C(N)N=C(N)N)cc1Cl	?	6.51µM*	-16.4%	4.11µM*	3.9%	?
O=C(c1ccco1)N1CCN(c2ccc(Cl)c(Cl)c2)CC1	·	20.6µM*	·	14.6µM*	·	?
C[C@@H]1CCCCO[C@@H](CN(C)Cc2ccc3c(c2)OCO3)[C@@H](C)CN([C@H](C)CO)C(=O)c2cc(N(C)C)ccc2O1	·	-2.7%	·	-7.7%	·	-25.3
CC(C)c1nnc(NC(=O)CSc2nnc(-c3ccco3)o2)s1	11.2µM*	-2.5%	-5.0%	-0.4%	17.8µM*	35.0
CC(C)(C)c1ccccc1NC(=O)c1cc(-c2ccncc2)nc2ccccc12	·	?	16.4µM*	?	·	-26.3
O=C(Cc1ccccc1[N+](=O)[O-])Nc1ccc(S(=O)(=O)N2CCCC2)cc1	28.7%	·	-3.6%	·	-3.6%	·
CCN(CC)c1ccc(/C=N/NC(=O)c2cnccn2)cc1	-18.5%	1.3µM*	?	1.64µM*	-4.0%	13.1
COc1ccc(C(C)NC(=O)CC23CC4CC(CC(C4)C2)C3)cc1 (stereo unspecified)	-24.2%[1.91 µM]	?	-13.0%	16.4µM*	0.2%	-5.7
Cc1ccc(NC(=O)CSc2nc3ccccc3nc2Cc2ccccc2F)cc1F	·	17.4%	·	1.3%	·	·
CC1(C)Cc2c(C#N)c(SCC(=O)c3ccccc3)nc(N3CCOCC3)c2CO1	-2.8%	-81.3%	1.3µM*	-83.0%	4.3%	-4.2
SMILES	RORgamma inh	TDP1 cell CPT	ELG1 repair inh	DT40 TDP1 no CPT	Gal4-VP16 FLuc	IL1B secr inh
CCc1ccc([C@@H]2CC(=O)[C@@H]3CN(S(=O)(=O)c4ccc(Cl)cc4)[C@H](c4ccc(C)cc4)C[C@@H]3N2S(=O)(=O)c2ccc(C)cc2)cc1	·	-5.0%	·	-13.6%	·	34.2
Cc1oc2ncn(CC(C)C)c(=O)c2c1C(=O)N1CCN(c2ccc(F)cc2)CC1	·	-21.9%	·	-25.8%	·	·
CN1CCN(c2ncc3nc(-c4cccc(C#N)c4)c(=O)n(C[C@H]4CCCO4)c3n2)CC1	-12.0%	?	·	-11.3%	6.3%	·
C=CCN1C(=O)/C(=C\c2ccc(Cl)cc2)N=C1SCC(=O)NCCC	3.4%	-3.5%	-2.0%	-17.8%	-4.7%	6.1
CCN(CC(=O)Nc1ccccc1-c1ccccc1)Cc1nc2ccccc2c(=O)[nH]1	4.47µM*	5.8µM*	?	4.61µM*	?	45.8
Cc1noc(C)c1C(=O)N1CCC2(CC1)CN(C(=O)Nc1cccc(F)c1)C2	-3.8%	-7.1%	·	-0.5%	7.6%	·
CC1(C)CC(=O)C(C=Nc2cccnc2)=C(O)C1	-21.3%	-13.2%	-1.3%	-14.2%	-7.4%	-2.3
COc1ccc(CNC(=O)C[C@H]2C(=O)N(CCc3ccccc3)C[C@@H]2Cc2ccccc2)cc1	22.2%	16.4µM*	?	22.4µM*	3.7%	?
COc1ccc(-n2nc([N+](=O)[O-])c(=NCCc3ccccc3)n2O)cc1	-10.9%[10 µM]	16.4µM*	?	?	6.1%	-6.6
CCc1ccccc1NC(=S)NCc1cccn1C	12.6µM*	-11.1%	14.5%	-28.1%	11.2µM*	0.0
Cc1ccc(-c2csc(=Nc3ccccc3)n2Cc2ccc3c(c2)OCO3)cc1	·	14.6µM*	·	9.2µM*	·	·
COc1ccc(-c2nn(-c3ccc(C)cc3)c3c2cnc2ccc(C)cc23)cc1OC	·	2.1%	·	0.4%	·	·
CCCCC(=O)OC1=C(C(=O)c2ccccc2)N(CCC)S(=O)(=O)c2ccccc21	·	3.26µM*	·	2.91µM*	·	·
O=C(CC1(O)C(=O)N(CCc2ccccc2)c2ccc(Br)cc21)c1ccc(F)cc1 (stereo unspecified)	·	?	·	16.4µM*	·	·
CCCCNC(=O)C1CCC(CNS(=O)(=O)c2ccc(C)cc2)CC1 (stereo unspecified)	5.2%	-1.7%	-7.7%	-14.6%	6.7%	16.4
CC(=O)c1c(N2CCOCC2)[nH]c(-c2ccccc2)nc1=S	1.12µM*	16.4µM*	-4.8%	?	5.01µM*	36.3
Cc1ccc(-n2nc3c(N4CCC(C(=O)NC(C)C)CC4)nnc(C)c3c2C)cc1	·	-16.3%	·	-6.0%	·	·
CCOc1ccc(-c2cc(C(=O)NCc3ccccc3)c3c(-c4ccc(CC)cc4)[nH]nc3n2)cc1	·	20.6µM*	·	?	·	·
